Sampled rows, rich in hits. Any-hit rate of the full collection: about 4.2%.
RecA splice inh – Mtb RecA intein splicing inhibitors, primary screen, biochemical, fluorescence, HTS | Protein RecA (Mycobacterium tuberculosis (strain ATCC 25618 / H37Rv)), P9WHJ3 | cell-free RecA intein splicing | inhibition, % (no concentration beside the values) | hit rate 0.75% among 290,000; in the data active = inhibition above about 30%
Target sequence (P9WHJ3 whole entry, looked up, canonical isoform): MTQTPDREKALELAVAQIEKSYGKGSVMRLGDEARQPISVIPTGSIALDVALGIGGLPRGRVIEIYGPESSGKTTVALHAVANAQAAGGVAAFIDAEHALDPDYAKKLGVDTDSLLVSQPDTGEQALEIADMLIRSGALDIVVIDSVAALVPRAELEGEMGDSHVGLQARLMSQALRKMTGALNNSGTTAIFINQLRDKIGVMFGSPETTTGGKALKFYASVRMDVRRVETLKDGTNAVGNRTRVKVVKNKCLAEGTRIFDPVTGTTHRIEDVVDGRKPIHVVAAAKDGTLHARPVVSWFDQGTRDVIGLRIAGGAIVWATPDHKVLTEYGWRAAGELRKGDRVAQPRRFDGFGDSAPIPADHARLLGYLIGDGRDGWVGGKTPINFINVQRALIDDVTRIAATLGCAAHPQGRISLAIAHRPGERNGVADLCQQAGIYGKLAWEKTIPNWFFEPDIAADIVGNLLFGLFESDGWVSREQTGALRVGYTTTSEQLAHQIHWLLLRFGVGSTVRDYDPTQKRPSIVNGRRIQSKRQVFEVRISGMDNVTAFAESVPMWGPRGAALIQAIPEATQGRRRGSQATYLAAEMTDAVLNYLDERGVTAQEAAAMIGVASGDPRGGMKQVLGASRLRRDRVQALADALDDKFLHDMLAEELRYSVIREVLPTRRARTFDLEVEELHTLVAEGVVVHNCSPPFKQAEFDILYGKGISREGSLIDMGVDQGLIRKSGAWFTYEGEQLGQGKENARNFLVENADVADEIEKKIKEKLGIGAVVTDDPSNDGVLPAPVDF
FBA Mtb inh – Mtb FBA enzyme inhibitors, primary screen, biochemical, fluorescence, strain H37Rv. Fructose-bisphosphate aldolase (Mycobacterium tuberculosis (strain ATCC 25618 / H37Rv)), …. purified M. tuberculosis FBA, fluorescence read-out. inhibition, % at 1 µM. hit rate 2.3% among 360,000. AID 588726, 2011; in the data active = inhibition above about 27%
CCHFV vOTU inh – CCHFV vOTU protease inhibitors, primary screen, biochemical, Pep-AMC substrate, fluorescence; Crimean-Congo hemorrhagic fever virus L polyprotein viral ovarian tumor (vOTU) protease …; inhibition, % at 11.5 µM; hit rate 0.55% among 370,000; AID 651958, 2012
GDH-TPI inh – GDH-TPI coupling enzyme inhibitors, primary screen, artefact control for M. tuberculosis FBA inhibitor project, biochemical, absorbance, full deck. GDH-TPI coupled enzyme counterscreen, NADH absorbance. inhibition, % at 4.8 µM. hit rate 1.2% among 360,000. AID 588335, 2011
GFP chromophore – counter-screen: blocks GFP chromophore formation, dose response, counter-screen, biochemical, fluorescence, homogeneous; shares compounds with RecA splice inh; AID 434968, 2010; hit rate 83% among 2,100; EC50, µM; cell-free GFP chromophore formation; call rule not given here
Of the large screens only hits and unclear results are named; the others gave an inactive call (follow-up assays come after a bar, where shown). Cut-off read from the data, not from the text of the source, unless noted: active = inhibition above about 30%; inactive = the rest.

OCC1(CCc2ccccc2)CCN(Cc2cc(Cl)ccc2O)CC1	none
COc1cc2c(cc1OC)C(c1cc(Br)ccc1F)N(C(=O)CCl)CC2 (centres undefined)	RecA splice inh 85.8 | GFP chromophore 4.47
CC(C)N(CCNC(=O)c1nn(Cc2ccccc2)c(=O)c2ccccc12)C(C)C	none
CC(C)c1ccc(N2C(=O)C(Cl)=C(N3CCOCC3)C2=O)cc1	none
CCCc1[nH]nc2c1C(c1ccccc1OC)C(C#N)=C(N)O2 (centres undefined)	RecA splice inh 61 | GFP chromophore 20
CCCCn1nc2cc(C(=O)NCc3ccc(OC(F)(F)F)cc3)ccc2c1OC	FBA Mtb inh 29
CC(C)C/C(O)=C/c1nc2cc(Cl)ccc2oc1=O	none
O=C(NC1CCCCC1)C(c1cccnc1)N(C(=O)CCl)c1cccc(Cl)c1 (centres undefined)	RecA splice inh 79 | GFP chromophore 5.9
COc1ccc(NC(=O)/C(Cl)=C(/Cl)S(=O)(=O)Cc2ccccc2)cn1	RecA splice inh 76 | GFP chromophore 7.5
CCOC1(OCC)C(c2ccc(Cl)cc2)C(C#N)(C#N)C1(OCC)OCC (centres undefined)	RecA splice inh 56 | GFP chromophore inactive
CC(=O)c1cccc2c(O)c(C3=Nc4ccccc4C3=O)[nH]c12	RecA splice inh 41 | GFP chromophore 4.6
Nc1nonc1-n1nnc(C(=O)N/N=C/c2cccnc2)c1CSC1=NCCS1	none
Cc1ccc2nc3c(cc(C(=O)NCCCn4ccnc4)n3C)c(=O)n2c1	FBA Mtb inh active
CC1=CC(c2ccccc2)n2nc(N3C(=O)c4ccccc4C3=O)nc2N1 (centres undefined)	FBA Mtb inh 30
CC1(c2nnnn2-c2ccc3c(c2)OCCO3)CCC(=O)N1CCOc1ccccc1 (centres undefined)	none (no result: RecA splice inh, FBA Mtb inh, GDH-TPI inh)
CCC1CCCCN1CCCNC(=O)c1ccc(CS(=O)(=O)c2ccccc2OC)o1 (centres undefined)	none
CCCCNC(=O)CSc1nc(CCC)nc2ccccc12	none
O=C(N/N=C/c1ccc2c(c1)OCO2)c1cccc2ccccc12	none
CCc1ccccc1N1C(=O)C(Cl)=C(N2CCOCC2)C1=O	RecA splice inh 67 | GFP chromophore 9.9
O=c1[nH]c(Sc2ccc([N+](=O)[O-])cc2[N+](=O)[O-])nc2ccccc12	RecA splice inh 34 | GFP chromophore 31
O=C(Nc1ccccc1N1CCCC1)C1CCCO1 (centres undefined)	none (no result: RecA splice inh)
CCCCCCCCCCOC(=O)Cn1c(COc2ccc(OC)cc2)[n+](C)c2ccccc21	RecA splice inh 42 (no result: CCHFV vOTU inh) | GFP chromophore 11
CCCCNc1c(CCc2ccccc2)nc2nc(C)cc(C)n12	none (no result: RecA splice inh, FBA Mtb inh, GDH-TPI inh)
CCCc1[nH]nc2c1C(CCC)C(C#N)=C(N)O2 (centres undefined)	RecA splice inh 64 | GFP chromophore 35
CCOC(=O)c1ccc(COC(=O)c2cc3ccccc3oc2=O)o1	none (no result: RecA splice inh)
COc1ccc(/C=C2/C(=O)N(c3ccccc3)N=C2C)cc1	RecA splice inh 69 (no result: CCHFV vOTU inh) | GFP chromophore 3.2
CCn1c(=O)c2c(nc(SCC(=O)N3CCC(C)CC3)n2C)n(C)c1=O	none
CN(C)/C=C/C(=O)c1ccc2noc(-c3ccc(F)cc3)c2c1	RecA splice inh 31 | GFP chromophore inactive
NS(=O)(=O)c1ccc(CCNC(=O)COc2ccc3c4c(c(=O)oc3c2)CCC4)cc1	none
COc1ccc2[nH]c3c(c2c1)CCN1C(=O)C(CC(=O)NCCN2CCOCC2)C[C@H](C(=O)N2CCOCC2)[C@@]31C (some centres undefined)	none (no result: RecA splice inh)
CN(C)CCN1CCN(C2CN(Cc3ccccc3)S(=O)(=O)C2)CC1 (centres undefined)	none (no result: RecA splice inh, GDH-TPI inh)
COc1ccc(NC(=O)CN2CCN(C(C)=O)CC2)cc1S(=O)(=O)N1CCOCC1	none (no result: RecA splice inh)
O=[N+]([O-])c1ccc(N2CCCC(C(F)(F)F)C2)c2ccncc12 (centres undefined)	RecA splice inh 33 | GFP chromophore inactive
COc1ccc(C(=O)Nc2ccc3c(c2)C(=O)N(C)[C@H]2CC[C@H](CC(=O)NCC4CC4)O[C@@H]2CO3)cc1	none (no result: RecA splice inh, FBA Mtb inh, GDH-TPI inh)
O=C(N=Nc1c(O)[nH]c2ccccc12)c1ccc(CN2CCOCC2)cc1	none
CCOc1ccc2[nH]c3c(NCCN(CC)CC)ncnc3c2c1	none
Cc1ccc(S(=O)(=O)N2C[C@H]3[C@H]4C(=O)N(C)C(=O)[C@H]4CC(=O)[C@H]3[C@@H]2c2ccccc2F)cc1	none (no result: RecA splice inh, GDH-TPI inh)
CS(=O)(=O)c1nc(-c2ccccc2)cc(C(F)(F)F)n1	RecA splice inh 65.9 | GFP chromophore 12.7
CCOc1ccccc1CNC(=O)Cn1nc(C)c2c(C)n(-c3ccc(C)cc3)nc2c1=O	none (no result: CCHFV vOTU inh)
O=C(C[C@H]1CC[C@@H](NC(=O)C2CC2)[C@@H](CO)O1)NCc1ccccc1Cl	none (no result: RecA splice inh, FBA Mtb inh, GDH-TPI inh)
Cc1ccc(S(=O)(=O)N2CCN(C(=O)c3ccccc3Cc3ccccc3)CC2)c(C)c1	RecA splice inh 30 | GFP chromophore inactive

From PubChem
